Experimental data reported in the supplement of paper PMC6555819.

These sequences were tested on VDR:RXRa (NR concentration 270 nM, RXRa partner concentration 90 nM) (assay: PBM binding z-score (relative to random genomic background probes); higher = stronger binding; sequences stand for … in GC…GCGATTGACAGCGTAGAATGAAGG).
Experimental: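 Protein-binding microarray (Agilent 4x180K custom design, double-stranded 60-nt probes: 5' GC cap, 34-nt variable region, 24-nt constant primer region; full probe sequence given). Purified or IVT nuclear receptor:RXRα heterodimers (3:1 NR:RXRα, mostly 270:90 nM) or homodimers were incubated for 1 h in PBS with 2% milk and no ligand, then detected with Alexa488 antibodies. Fluorescence from o1-orientation probes (~5 replicates averaged) was converted to z-scores against 500 random hg19 background probes. Variable regions are seed direct-repeat (DR0–DR5) sites, all their single-nucleotide variants and half-site ablations.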

Sequence | PBM binding z-score
TCTATTAGTTGATTAGTGCAACCGAAACAGCGGA | 0.827
TCTTTTAGATCAATAGAGGTTAAGAAAGTGCGCT | 2.22
GGCACGAGGGCAAAGTTGATAGCATCTGTCGACG | 1.23
TCTGCTAGGTCCACGATGGTCAGCTAATCTGCTA | -0.304
TCATATAGGTATTACAGGTGAAAGTCGGCATCTA | 1.34
CCTACTGGGCCATCAGGTCATTGAGATCAACGTT | 3.41
ACTCGGAGGACAAAGGTCAGAGCCACGCCAGTGA | 3.43
GGAACGAGGGCAATCGAGTTGATAGCATGGCGAT | 3.11
ATCGAAAGGCCGAGGTGAGTATAGAGAAAGGGAA | -0.47
CTACCAAGGTGAACAAGGTCGTTAATTACTATTC | 6.04
TCTGCTAGGTCAGTTGTTCAGCTAACGAGCTGCC | -0.272
CTACCAAGGTGAACAAAGTCGTTGATTACTATTC | 0.601
TCACCAAGGTGAAGGTCGTTGATCCCTCTGTAGA | 1.34
AATACAGGGTCACTAGGCCAGCGTAGGTACGAAT | 4.16
TCTATTTGGTCAAAGGTCACACACTCGAAATGCG | 5.41
CGAACTAGGTCATTGACAGGACAGAGAATAGTAA | 2.18
ACTATTAGTTGAGACGAGGACAACCGATAGGTTG | 0.286
ACTATTAGTTGACTTAGGGCAACTGATACGACGC | 0.239
ACCTCTAGGTAAAGATAGTTCAGTGAATGCAAAT | 0.302
CGAGCTAGGTCATTGACAGGACAGTGAATAGTAA | 2.04

Sequence | PBM binding z-score
ATCTCTATGTAAAGTTCAGTGAAAGATCGATAGA | 1.26
TCTAGTTGGTCAAAGGTCAGACACTCGAAATGCG | 4.09
GGGACGAGGGCATTCGAGTTGATAGCATGGCGAT | 3.62
GTACCAAGGTGAATAGGTCGTCGATGAGTAGGCG | 0.97
CCGAGTGGGGCAAGGTTACCATAACGCACAGCCA | 0.482
CCTGCTAGGTCATGGCCAGCTAATCTACAGTATG | 1.43
GCTAGTTGGTCAGTAAAAGTTCACACACCGGTCG | 2.55
ACTCGGAGGACAAAGGTCAGATCTACGCCAGTGA | 3.49
ACAGACAGGTGAGTGAAGGTAACTCATCTGGACG | -0.347
TCTAGCAGGCCAGAGGGCCACTCAAGAGGTACGG | -0.505
GATACAGGGTCAAGGCCAGTGTACGCGTATTGAT | 4.28
GGAACGAGGGCATTCCAGTTGATAGCATGGCGAT | 2
CCTGCTAGGTCAATGGACAGCTAAAGCAGCTCGC | 0.586
AATACAGGGTCATCGTAGGCGAGAGTACGCACAG | 5.01
GCAGACAGGTGAAACGCAGGTCACTCAGGGTGGC | 2.28
ATAATGAGGTTATACGTAGATCAGGGAAGAAAGT | 1.95
CCGACTGAGGCATAAGGTTACCATAAGCCAGCCC | 0.114
CCTAGCAAGCCAGGGTCACTCAAGCATTTCGCTT | 2.8
CGAGCTAGGTCATCCAGGACAGTGAATACATTGA | 4.4
ATCTCTAGGTAAAGATGGTTCAGTGAATGCAAAT | 0.607
